Values joined by “and” are separate entries in the source; they are usually repeats but may differ in a detail not shown here. Equal entries are not always repeated. Active and inactive are the calls of the source. Unless noted, the rule behind the calls is not given here.
Experiments:
[1] = tested on: Wnt5a (protein binding on small-molecule microarray); experiment: small molecules binding Wnt5a protein – biophysical, small-molecule microarray, 635/667 nm fluorescence, primary screen (AID 1142); settings: 635 nm fluorescence, higher = more signal;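 note: fluorescence read at 667 nm with signal to noise per printed feature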
[2] = ATP-based viability of Huh7 replicon cells – cell-based, CellTiter-Glo luminescence, basal, 48 h, cytotoxicity control for HCV replication inhibitor project, primary screen (AID 1143); settings: higher = more signal, called active from +8 up or from −8 down;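 note: Huh7 hepatoma cells carrying a hepatitis C replication reporter with no stimulus; test concentration not given here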
[3] = Pseudomonas biofilm growth suppression – PAO1 strain, BacTiter-Glo luminescence, LB-PBS, primary screen (AID 1144); settings: P. aeruginosa PAO1 biofilm, 12 h, higher = more signal
[4] = basal CRE-LacZ reporter activity in PC12 – cell-based, unstimulated, primary screen (AID 1145); settings: no forskolin, luminescence, 4.5 h, higher = more signal, called active from +8 up or from −8 down
[5] = forskolin-driven CRE-LacZ activity in PC12 – cell-based, CRE-LacZ reporter, forskolin-stimulated, primary screen (AID 1146); settings: luminescence, 4.5 h, higher = more signal, called active from +8 up or from −8 down;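 note: PC12 cells with 6xCRE LacZ reporter stimulated by forskolin 10 µM; beta-galactosidase reporter signal reflecting CREB driven transcription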
[6] = target: Streptavidin (Streptomyces avidinii) (UniProt P22629); experiment: compounds binding control protein streptavidin – biophysical, small-molecule microarray, 635/667 nm fluorescence, artefact control for SMM compound annotation, primary screen (AID 1147); settings: higher = more signal;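 note: signal reflects streptavidin binding to arrayed compounds as a control protein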
[7] = probe aInhba binding on compound microarray – biochemical, small-molecule microarray, 635/667 nm fluorescence, primary screen (AID 1148); settings: higher = more signal;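 note: score merges 667nm spot fluorescence with signal-to-noise for antibody binding to printed compounds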
Torsin-1A (Homo sapiens) [8] = target: Torsin-1A (Homo sapiens) (UniProt O14656); experiment: TOR1A wild-type binding on microarray – cell lysate, small-molecule microarray, lysate, 635/667 nm, primary screen (AID 1149); settings: COS7 hTOR1A-WT lysate, 635 nm fluorescence, higher = more signal
Torsin-1A (Homo sapiens) [9] = target: Torsin-1A (Homo sapiens) (UniProt O14656); experiment: torsin A mutant lysate binding on microarrays – cell lysate, small-molecule microarray, COS7 lysate, 635/667 nm fluorescence, primary screen (AID 1150); settings: COS7 hTOR1A mutant lysate, 635 nm fluorescence, higher = more signal;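 note: score pools 667 nm emission and signal to noise measuring lysate protein binding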
[10] = tested on: Sonic hedgehog protein (Shh); experiment: Sonic hedgehog microarray binding compounds – biochemical, small-molecule microarray, 635/667 nm fluorescence, primary screen (AID 1151); settings: 635 nm fluorescence, higher = more signal;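 note: Shh protein binding to compounds spotted on small-molecule microarray slides; score combines spot fluorescence intensity with signal-to-noise across triplicate slides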
[11] = optical density shifts of acrAB sulA E. coli – strain DRC41, OD650, 48 h, E. coli filamentation inducer project, primary screen (AID 1152); settings: higher = more signal, called active from +8 up or from −8 down;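 note: E. coli MC1000 strain DRC41 lacking acrAB efflux pump and sulA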
[12] = probe aLefty1 binding on compound microarray – biochemical, small-molecule microarray, 635/667 nm fluorescence, primary screen (AID 1153); settings: higher = more signal;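 note: score merges spot fluorescence with signal-to-noise ratio from the scanned slide images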
[13] = plasmodial surface anion channel blockers, osmotic lysis – cell-based, P. falciparum Indochina, OD700, 1 h, primary screen (AID 1154); settings: P. falciparum Indochina infected RBC osmotic lysis, higher = more signal, called active from +8 up or from −8 down
[14] = plasmodial surface anion channel blockers, osmotic lysis – cell-based, P. falciparum Indochina, OD700, 2 h, primary screen (AID 1155);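 note: lysis reports solute entry through the parasite surface anion channel PSAC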; settings: P. falciparum Indochina infected erythrocytes, higher = more signal, called active from +8 up or from −8 down
[15] = changes in parasitized red cell lysis, either direction – P. falciparum Indochina, OD700, 3 h, PSAC antagonist project, primary screen (AID 1156); settings: P. falciparum-infected erythrocytes, osmotic lysis, higher = more signal, called active from +8 up or from −8 down
[16] = plasmodial surface anion channel blockers, osmotic lysis – cell-based, P. falciparum Indochina, OD700, 18 h, primary screen (AID 1157); settings: P. falciparum Indochina infected erythrocytes, osmotic lysis OD700, 18 h; higher = more signal, called active from +8 up or from −8 down
[17] = S6 kinase pathway phospho-S6 level changes – cell-based, A549, cytoblot, luminescence, serum-stimulated, primary screen (AID 1158); settings: 5 h, higher = more signal;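 note: serum-stimulated A549 lung adenocarcinoma cells; signal is phosphorylated S6 detected by cytoblot immunostaining with HRP secondary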
[18] = target: NADPH oxidase 2 (Homo sapiens) (UniProt P04839); experiment: compounds shifting NOX2 Amplex Red fluorescence – cell-based, HEK293-NOX2, PMA-stimulated, NOX inhibitor project, primary screen (AID 1159); settings: 45 min, higher = more signal, called active from +8 up or from −8 down; note: test concentration not given here
[19] = target: NADPH oxidase 4 (Homo sapiens) (UniProt Q9NPH5); experiment: compounds shifting NOX4 Amplex Red fluorescence – cell-based, HEK293-NOX4, tetracycline-induced, NOX inhibitor project, primary screen (AID 1160); settings: HEK293-NOX4, Amplex Red H2O2 fluorescence, 45 min; higher = more signal, called active from +8 up or from −8 down
[20] = target: NADPH oxidase 5 (Homo sapiens) (UniProt Q96PH1); experiment: compounds shifting NOX5 Amplex Red fluorescence – cell-based, HEK293-NOX5, NOX inhibitor project, primary screen (AID 1161); settings: HEK293-NOX5, ionomycin, 45 min, higher = more signal
NADPH oxidase 5 (Homo sapiens), sequence (Q96PH1 whole entry, looked up): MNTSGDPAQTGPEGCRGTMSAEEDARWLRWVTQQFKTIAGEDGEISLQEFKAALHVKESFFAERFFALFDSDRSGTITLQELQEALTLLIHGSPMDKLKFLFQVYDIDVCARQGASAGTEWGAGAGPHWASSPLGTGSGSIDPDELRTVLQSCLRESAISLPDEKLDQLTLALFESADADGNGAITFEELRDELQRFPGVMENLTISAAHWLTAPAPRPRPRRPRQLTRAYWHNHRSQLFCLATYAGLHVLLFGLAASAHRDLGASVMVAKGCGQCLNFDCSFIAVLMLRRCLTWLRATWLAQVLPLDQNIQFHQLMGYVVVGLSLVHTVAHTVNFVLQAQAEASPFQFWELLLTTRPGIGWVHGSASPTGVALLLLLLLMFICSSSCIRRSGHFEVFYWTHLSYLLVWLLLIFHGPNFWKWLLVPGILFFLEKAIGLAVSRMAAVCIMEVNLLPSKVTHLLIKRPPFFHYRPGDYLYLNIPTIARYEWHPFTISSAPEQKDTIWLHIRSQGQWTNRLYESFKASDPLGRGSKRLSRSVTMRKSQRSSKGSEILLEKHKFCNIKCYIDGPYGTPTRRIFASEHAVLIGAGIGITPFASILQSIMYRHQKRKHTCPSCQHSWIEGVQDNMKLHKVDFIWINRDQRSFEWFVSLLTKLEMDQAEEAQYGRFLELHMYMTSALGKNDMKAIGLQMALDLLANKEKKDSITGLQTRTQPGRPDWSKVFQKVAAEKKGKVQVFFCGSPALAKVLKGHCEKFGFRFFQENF

NADPH oxidase 2 (Homo sapiens), sequence (P04839 whole entry, looked up): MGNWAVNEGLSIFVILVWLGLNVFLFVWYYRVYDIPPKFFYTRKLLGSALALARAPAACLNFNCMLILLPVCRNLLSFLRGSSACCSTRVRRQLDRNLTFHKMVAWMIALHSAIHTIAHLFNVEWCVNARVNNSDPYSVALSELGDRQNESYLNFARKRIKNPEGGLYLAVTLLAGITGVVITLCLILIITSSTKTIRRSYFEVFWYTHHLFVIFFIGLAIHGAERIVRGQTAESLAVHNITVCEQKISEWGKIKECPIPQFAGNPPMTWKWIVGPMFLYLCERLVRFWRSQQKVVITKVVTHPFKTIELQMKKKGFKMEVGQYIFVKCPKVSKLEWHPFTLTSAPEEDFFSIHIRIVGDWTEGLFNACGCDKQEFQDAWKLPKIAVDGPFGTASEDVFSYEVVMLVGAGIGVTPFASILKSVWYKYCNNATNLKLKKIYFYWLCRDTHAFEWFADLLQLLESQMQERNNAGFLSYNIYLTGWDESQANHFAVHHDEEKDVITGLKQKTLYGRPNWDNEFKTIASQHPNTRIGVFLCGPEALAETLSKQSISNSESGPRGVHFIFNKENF
NADPH oxidase 4 (Homo sapiens), sequence (Q9NPH5 whole entry, looked up): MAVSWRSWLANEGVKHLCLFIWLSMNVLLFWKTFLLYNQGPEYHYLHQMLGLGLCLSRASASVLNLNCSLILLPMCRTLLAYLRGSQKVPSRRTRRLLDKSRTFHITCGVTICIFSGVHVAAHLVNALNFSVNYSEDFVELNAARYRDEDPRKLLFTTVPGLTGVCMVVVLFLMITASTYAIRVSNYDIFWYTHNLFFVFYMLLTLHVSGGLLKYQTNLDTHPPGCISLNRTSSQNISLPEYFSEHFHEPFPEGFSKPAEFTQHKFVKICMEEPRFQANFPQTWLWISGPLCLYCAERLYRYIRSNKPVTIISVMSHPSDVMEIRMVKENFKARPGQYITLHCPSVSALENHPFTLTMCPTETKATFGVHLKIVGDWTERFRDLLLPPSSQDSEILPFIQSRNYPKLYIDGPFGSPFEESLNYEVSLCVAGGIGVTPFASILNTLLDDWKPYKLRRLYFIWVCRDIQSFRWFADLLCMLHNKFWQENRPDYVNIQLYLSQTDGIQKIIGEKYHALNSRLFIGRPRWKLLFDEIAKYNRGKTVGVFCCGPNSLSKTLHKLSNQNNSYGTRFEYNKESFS
Streptavidin (Streptomyces avidinii), sequence (P22629 whole entry, looked up): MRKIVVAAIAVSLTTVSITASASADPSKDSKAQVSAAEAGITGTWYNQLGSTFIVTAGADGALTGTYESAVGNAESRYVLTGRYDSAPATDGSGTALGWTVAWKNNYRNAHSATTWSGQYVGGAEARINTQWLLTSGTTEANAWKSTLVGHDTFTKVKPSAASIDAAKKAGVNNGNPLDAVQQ
Torsin-1A (Homo sapiens), sequence (O14656 whole entry, looked up): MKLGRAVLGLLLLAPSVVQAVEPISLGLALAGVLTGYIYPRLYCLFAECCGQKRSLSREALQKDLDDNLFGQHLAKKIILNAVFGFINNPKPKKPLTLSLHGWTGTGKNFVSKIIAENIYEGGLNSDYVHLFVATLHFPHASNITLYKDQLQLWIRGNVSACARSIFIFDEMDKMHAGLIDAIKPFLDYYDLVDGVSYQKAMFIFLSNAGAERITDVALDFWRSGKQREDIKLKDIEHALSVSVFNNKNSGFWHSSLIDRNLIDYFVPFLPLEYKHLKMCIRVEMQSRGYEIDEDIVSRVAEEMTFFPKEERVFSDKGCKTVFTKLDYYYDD

Row | Compound | composite z-score [1] | z-score [2] | z-score [3] | z-score [4] | z-score [5] | composite z-score [6] | composite z-score [7] | composite z-score (Torsin-1A (Homo sapiens) [8]) | composite z-score (Torsin-1A (Homo sapiens) [9]) | composite z-score [10] | z-score [11] | composite z-score [12] | z-score [13] | z-score [14] | z-score [15] | z-score [16] | z-score [17] | z-score [18] | z-score [19] | z-score [20]
1 | CCOC(=O)C[C@H]1[C@H](OC(=O)c2ccccc2-c2ccccc2)[C@@H](NC(=O)Cc2ccc(OC)cc2)c2cc(OCCCO)ccc2N1C(=O)c1ccc2ccccc2n1 | 0.0561 and 0.261 | -0.319 (inactive) and 0.66 (inactive) | -0.568 (inactive) | 7.64 (inactive) and -1.13 (inactive) | -0.809 (inactive) and -0.751 (inactive) | 0.241 and 0.27 | 0.0543 and 0.168 | 0.0122 and -0.0425 | 0.19 and 0.686 | 0.207 and 0.3 | 2.19 (inactive) and 1.32 (inactive) | -0.012 and -0.0186 | 3.8 (inactive) and 1.18 (inactive) | 0.674 (inactive) and 0.879 (inactive) | 0.366 (inactive) and -0.295 (inactive) | 0.329 (inactive) and 0.627 (inactive) | 0.661 and 0.0515 | -0.488 (inactive) and 1.54 (inactive) | 0.946 (inactive) and 0.859 (inactive) | 0.365 and 0.0653
2 | C=CCN(CCCC)C(=O)C1N(C(C)(C)CO)C(=O)C2C(C(=O)O)C3C=CC21O3 (stereo not given) | -1.3 and -0.176 | 0.194 (inactive) and -0.11 (inactive) | 0.264 (inactive) and 1.42 (inactive) | -0.627 (inactive) and -0.611 (inactive) | -0.414 (inactive) and -0.388 (inactive) | -1.54 and -1.29 | -0.208 and -0.157 | -2.92 and -2.18 | -2.77 and -2.67 | -1.07 and -0.475 | -0.2 (inactive) and -0.302 (inactive) | -0.255 and -0.488 | 0.109 (inactive) and 0.0708 (inactive) | 0.134 (inactive) and 0.354 (inactive) | -0.724 (inactive) and -1.27 (inactive) | 0.0135 (inactive) and -0.109 (inactive) | 0.301 and -0.335 | 0.209 (inactive) and 0.495 (inactive) | 0.0887 (inactive) and -0.0844 (inactive) | 0.616 and 0.0892

Reference: PubChem BioAssay
